According to PMC4336329 (PLoS ONE, 2015):
Among all 310,000 compounds or so, about 14,000 (4.5%) showed an effect of 50% or more. Effects have a minus sign here. This is one part of a sample in which strong results are shown more often than they occur.

Each compound was assayed against human ether-à-go-go-related gene (hERG) potassium channel (human, UniProt Q12809) (assay: primary screen, population patch clamp on CHO cells stably expressing hERG; higher = less effect of the substance).
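Further: peak tail current of the secondary pulse compared with the same well before compound.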

human ether-à-go-go-related gene (hERG) potassium channel, sequence (Q12809 whole entry, looked up): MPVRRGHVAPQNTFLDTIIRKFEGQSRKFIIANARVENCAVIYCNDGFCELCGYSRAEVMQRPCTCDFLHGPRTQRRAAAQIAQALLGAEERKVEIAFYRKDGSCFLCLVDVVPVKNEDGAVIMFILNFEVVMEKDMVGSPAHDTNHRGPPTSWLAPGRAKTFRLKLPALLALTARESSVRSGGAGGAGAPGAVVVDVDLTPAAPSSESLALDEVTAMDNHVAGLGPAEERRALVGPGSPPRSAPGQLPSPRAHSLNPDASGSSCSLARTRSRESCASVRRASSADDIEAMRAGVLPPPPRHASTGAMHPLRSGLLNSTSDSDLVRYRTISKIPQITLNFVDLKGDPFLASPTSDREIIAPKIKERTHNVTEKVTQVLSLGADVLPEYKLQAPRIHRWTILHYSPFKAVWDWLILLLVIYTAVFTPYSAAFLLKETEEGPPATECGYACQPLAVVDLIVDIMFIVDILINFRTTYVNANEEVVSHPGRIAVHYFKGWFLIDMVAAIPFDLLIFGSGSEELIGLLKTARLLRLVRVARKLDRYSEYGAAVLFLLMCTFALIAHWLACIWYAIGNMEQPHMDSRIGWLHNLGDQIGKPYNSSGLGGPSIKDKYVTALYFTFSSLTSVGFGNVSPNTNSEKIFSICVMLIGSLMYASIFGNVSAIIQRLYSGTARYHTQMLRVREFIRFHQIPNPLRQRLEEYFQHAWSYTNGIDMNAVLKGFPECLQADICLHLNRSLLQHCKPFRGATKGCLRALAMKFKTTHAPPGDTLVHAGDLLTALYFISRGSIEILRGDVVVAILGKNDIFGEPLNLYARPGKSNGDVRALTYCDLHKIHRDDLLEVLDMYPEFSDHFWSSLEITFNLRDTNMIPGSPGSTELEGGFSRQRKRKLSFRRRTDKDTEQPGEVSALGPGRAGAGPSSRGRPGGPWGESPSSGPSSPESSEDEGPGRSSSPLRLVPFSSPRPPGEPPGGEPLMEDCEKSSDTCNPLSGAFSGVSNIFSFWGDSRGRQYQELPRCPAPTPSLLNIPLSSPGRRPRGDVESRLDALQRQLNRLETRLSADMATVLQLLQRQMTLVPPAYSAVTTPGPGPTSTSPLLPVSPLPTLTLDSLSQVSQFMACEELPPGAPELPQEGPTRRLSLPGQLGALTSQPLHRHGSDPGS

SMILES	hERG current change (%, negative = inhibition) at 10uM [%]
CC(C)CNC(=S)NC(=O)c1ccc(Cl)cc1Cl	3.88
Cc1ccc(CNC(=O)c2nc3nc(C)cc(C)n3n2)cc1	14.4
COc1ccccc1CNC(=O)c1ccc(OC(F)F)c(OC)c1	-32.1
O=C(Nc1cc(=O)[nH]c2ncnn12)c1ccccc1F	11
COCCC(=O)N1CCC(Oc2ccc(C(=O)NCCCC3CCCC3)cc2)CC1	-37.3
Cc1ccc(C)c(S(=O)(=O)N2CCN(C(=O)Cn3c(C(F)(F)F)nc4ccccc43)CC2)c1	-1.16
Cc1cc(NC(=O)CSc2ccc3nnc(CCNS(=O)(=O)c4ccccc4)n3n2)no1	15.6
N#Cc1ccccc1NCC(=O)N1CCN(S(=O)(=O)c2ccccc2)CC1	-1.49
NNC(=O)CSc1nc(-c2ccccc2)cn1-c1ccccc1	-0.037
O=c1c2ccccc2nc(SCc2cc(F)cc3c2OCOC3)n1Cc1ccco1	-2.26
Cc1ccc(S(=O)(=O)N2CCN(CC(=O)N/N=C/C=C/c3ccccc3)CC2)cc1	-73.8
CN1CCN(C(=O)CCc2nc3ccccc3c(=O)[nH]2)CC1	21.9
Cc1ccc(CN2CCN(Cc3cccc(-n4cccn4)c3)CC2CCO)cc1 (stereo not shown)	-74.5
COc1ccc(N2CCN(CCCN)CC2)cc1	8.6
Cc1ccc(SCC(=O)NC(C)(C)C)cc1	-8.22
O=C(OCc1ccccc1)c1cc(S(=O)(=O)N2CCCCC2)ccc1N1CCOCC1	-27.3
COc1ccc(C(CCNCc2ccc(OC)c(OC)c2)c2ccc(F)cc2)cc1 (stereo not shown)	-71.3
Cc1cc2c(cc1C)N(Cc1ccc(Cl)cc1)C1=NCCCN12	-69.8
CC(C)c1csc(CN2CCN(Cc3ccccc3)C(CCO)C2)n1 (stereo not shown)	-26.3
COC(=O)[C@@H](NC(=O)NC1CCCc2ccccc21)C(C)C (stereo partly shown)	9.47
Cc1nc2nc(SCC(=O)Nc3cccc(F)c3)[nH]c2cc1Br	23.2

SMILES	hERG current change (%, negative = inhibition) at 10uM [%]
C=CCc1cc(OC)ccc1OCCN(C)Cc1ccccc1.O=C(O)C(=O)O	-16.6
Cc1cc(C)nc(SCc2nnc(SCC(N)=O)n2Cc2ccco2)n1	-7.19
N/C(Cc1ccc([N+](=O)[O-])cc1)=N\OC(=O)C1CCCCC1	-3.44
CCCCN1C(Nc2ccccc2)=NC[C@@H]1C	14.4
CCc1nc(N2CCNCC2)c(C#N)c2c1CSC(C)(C)C2	2.02
CCN(CC)CC(=O)NC1CC(C)(C)Cc2c1cnn2-c1ccc(F)cc1 (stereo not shown)	7.43
Cc1nc2cc(Nc3nnc(-c4ccccc4)c4ccccc34)ccc2n1C	-67.2
COc1ccc(NC(=O)C2CCCN(S(=O)(=O)c3ccc4c(c3)CCCN4C(C)=O)C2)cc1 (stereo not shown)	9.31
COc1ccc(OCc2cccc(C(=O)Nn3cc([N+](=O)[O-])cn3)c2)cc1	-15.6
COc1cc(C(=O)N(C)CCOc2ccc(C)cc2)ccc1OC1CCN(C(C)=O)CC1	8.41
COc1ccc(N(CC(=O)Nc2ccccc2F)S(=O)(=O)c2ccc(OC)c(OC)c2)cc1	-24.2
CCN1CCCCC(=N/O)/C(=N/O)CCCC1	25.5
CCN1CCN(Cc2cc(Br)cc(Br)c2O)CC1	-50.6
Brc1ccc(-[n+]2c(-c3ccccc3)cc(-c3ccccc3)cc2-c2ccccc2)cc1.[O-][Cl+3]([O-])([O-])[O-]	-73.8
O=S(=O)(c1ccccc1)N1CCN(c2cc(-c3ccccc3)nc3ncnn23)CC1	-11.8
COc1ccccc1CN1CCC(CNS(=O)(=O)c2cc(-c3cc(C)no3)ccc2C)CC1	-61.3
O=C(Cn1c(=O)[nH]c2ccccc2c1=O)N1CCN(Cc2ccc3c(c2)OCO3)CC1	0.172
O=C(COC(=O)CNC(=O)c1cccs1)Nc1ccc(C(F)(F)F)cc1[N+](=O)[O-]	-44
Cc1ccc(N=Cc2ccc(O)cc2O)cc1F	20.6
CC1(C)C(N(O)C(=O)Nc2ccc(Cl)cc2)N(c2ccc(Cl)cc2)C(=O)N1CC(=O)NN (stereo not shown)	-14.6
COc1ccc(NC(=O)NCCCN2CCN(c3cc(C)ccc3C)CC2)cc1	-92.2

SMILES	hERG current change (%, negative = inhibition) at 10uM [%]
OC(Cn1c2ccccc2c2ccccc21)C[n+]1cccc2ccccc21.[O-][Cl+3]([O-])([O-])[O-] (stereo not shown)	-33.5
Nc1c(C(=O)OC2CCCCC2)c2nc3ccccc3nc2n1CC1CCCO1 (stereo not shown)	-63.7
Cc1cc(N2CCCCC2)nc2c(C)cccc12	15
O=C(CCS(=O)(=O)c1ccc(Cl)cc1)Nc1ccc(N2CCOCC2)cc1	-6.95
CCCCN1C(=O)c2ccc(C(=O)Nc3ccc(S(=O)(=O)N(C)C)cc3)cc2C1=O	-0.448
COc1ccc(OCC(=O)N2CCN(C(=O)c3ccco3)CC2)cc1	-32.3
NC(=O)c1ccc(NC(=O)CCN2C(=O)c3ccccc3C2=O)cc1	16
CC(=O)NC12CC3CC(C1)CC(C(=O)N1CCN(S(=O)(=O)c4ccccc4[N+](=O)[O-])CC1)(C3)C2	-20.8
O=C(O)/C=C/C(=O)N1CCN(C(c2ccccc2)c2ccccc2)CC1	40.8
CSCCC(NC(=O)c1ccc(Cl)cc1)C(=O)OCC(=O)NCc1ccco1 (stereo not shown)	-23.8
N#CCCn1cc(C(=O)Nc2ccc([N+](=O)[O-])cc2)c(-c2ccc3c(c2)OCCO3)n1	-72.8
CC(C)(C)C(=O)Nc1ccccc1C(=O)Nc1ccccn1	3.65
CC1(c2nnc(-c3ccccc3)o2)CC(c2ccccc2)=NO1 (stereo not shown)	-11.6
CC(Nc1nc(N2CCOCC2)nc2ccccc12)c1ccccc1 (stereo not shown)	-73.8
Clc1ccc(-c2c[n+](Cc3ccc(Br)cc3)c3n2CCCCC3)cc1.[Br-]	-66.4
O=[N+]([O-])c1cccc(CN2CCN(c3cccc4[nH]ccc34)CC2)c1	-7.67
CCC(=O)N(CCC(Cc1ccccc1)c1ccco1)Cc1ccco1 (stereo not shown)	-1.81
Cc1ccc(NC2CCCN(C(=O)c3cccc(-c4ncc[nH]4)c3)C2)cc1C (stereo not shown)	3.23
O=C(c1ccco1)N1CCN(Cc2cc(=O)oc3cc(O)ccc23)CC1	-69.3
COc1ccc2c(c1)c(C(O)CN1CCN(Cc3ccc4c(c3)OCO4)CC1)c(C)n2C (stereo not shown)	-11
CCOc1ccc(S(=O)(=O)n2cc(-c3ccccc3)c(N)n2)cc1	5.5

SMILES	hERG current change (%, negative = inhibition) at 10uM [%]
CCn1cc(C(=O)N2CCN(C3CCCCC3)CC2)c2cc(OC)c(OC)cc2c1=O	-20.6
C=C(C)CSc1nnc(-c2ccccc2)n1N	-1.72
CN1CC(=O)N=C1N.Cl	-50.1
COCCNC(=O)c1cccc(OC2CCN(Cc3ccc(C(=O)OC)cc3)CC2)c1	-40.5
CCN1CC2=C(OC(N)=C(C#N)C2c2ccccc2)/C(=C\c2ccccc2)C1 (stereo not shown)	-6.02
CCCCn1c(N)c(NCc2ccccc2OC)c(=O)[nH]c1=O	12.2
COc1ccc(OCC(=O)Nc2cccc(-c3nc4ccccc4[nH]3)c2)cc1	-55.9
COc1ccc(NC(=O)CCCn2c(=O)c3sccc3n(Cc3cccc(C)c3)c2=O)cc1	12.7
Cc1sc(NC(=O)/C=C/c2ccc3c(c2)OCO3)nc1-c1ccccc1	8.5
O=C(c1cccs1)N1CCN(Cc2ccc3c(c2)OCO3)CC1	-15.7
COCCCN(C)C1CCN(C(=O)Nc2ccc(F)cc2)CC1	-28.8
O=C(O)c1cc2c(cn1)[nH]c1ccccc12	10.9
C=CCOC(=O)C1=C[C@H](c2cn(C(C)=O)c3ccccc23)C[C@H](OCc2ccc(CO)cc2)O1	-9.82
COC(=O)CNC(=O)C12CC3CC(C1)CC(c1ccc(C)cc1)(C3)C2	12.9
NS(=O)(=O)c1ccc(CCNC(=O)C2CCN(c3ncnc4c3nc3n4CCCCC3)CC2)cc1	9.07
CC(C)(C)C(=O)N1CCN(c2ccc([N+](=O)[O-])c(NCC3CCCO3)c2)CC1 (stereo not shown)	-20.8
CN(Cc1ccccc1)c1nc2c(c(=O)[nH]c(=O)n2C)n1CCCc1ccccc1	-51.8
Cc1nnc(NC(=O)CC(CN(C)S(=O)(=O)c2ccccc2)c2ccccc2)s1 (stereo not shown)	-18.7
COC(=O)CCCNC(=O)CC1C(=O)NCCN1Cc1ccoc1 (stereo not shown)	22.1
